Source: paper PMC5540273 (PLoS ONE, 2017)
Where “and” joins values, the source holds several entries; their conditions need not be identical. Equal entries are not always repeated. Where two headings read alike, the source gives them in different places.

Key:
EPHA3 = conditions: concentration: 1 μM, replicates: in singlicate, n = 1
EPHA4 = conditions: concentration: 1 μM, replicates: in singlicate, n = 1
EPHA5 = conditions: concentration: 1 μM, replicates: in singlicate, n = 1
EPHA6 = conditions: concentration: 1 μM, replicates: in singlicate, n = 1
EPHA7 = conditions: concentration: 1 μM, replicates: in singlicate, n = 1
EPHA8 = conditions: concentration: 1 μM, replicates: in singlicate, n = 1
EPHB1 = conditions: concentration: 1 μM, replicates: in singlicate, n = 1
EPHB2 = conditions: concentration: 1 μM, replicates: in singlicate, n = 1
EPHB3 = conditions: concentration: 1 μM, replicates: in singlicate, n = 1
EPHB4 = conditions: concentration: 1 μM, replicates: in singlicate, n = 1
EPHB6 = conditions: concentration: 1 μM, replicates: in singlicate, n = 1
ERBB2 = conditions: concentration: 1 μM, replicates: in singlicate, n = 1
ERBB3 = conditions: concentration: 1 μM, replicates: in singlicate, n = 1
ERBB4 = conditions: concentration: 1 μM, replicates: in singlicate, n = 1
ERK1 = system: T1, ERK1; conditions: concentration: 1 μM, replicates: in singlicate, n = 1
T1 construct: gene MAPK3

ERK2 = system: T2, ERK2; conditions: concentration: 1 μM, replicates: in singlicate; n = 1
T2 construct: gene MAPK1

ERK3 = system: T3, ERK3; conditions: concentration: 1 μM, replicates: in singlicate, n = 1
T3 construct: gene MAPK6

ERK4 = system: T4, ERK4; conditions: concentration: 1 μM, replicates: in singlicate, n = 1
T4 construct: gene MAPK4

ERK5 = system: T5, ERK5; conditions: concentration: 1 μM, replicates: in singlicate, n = 1
T5 construct: gene MAPK7

ERK8 = system: T6, ERK8; conditions: concentration: 1 μM, replicates: in singlicate; n = 1
T6 construct: gene MAPK15
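Further: KINOMEscan kinase panel screen.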

SMILES: Cc1c(Cn2c(C)nn3c(=O)cc(N4CCOC(C)C4)nc23)cccc1C(F)(F)F (centres unmarked) [GSK2344444]
- %Inh (EPHA3): 0%
- %Inh (EPHA4): 3%
- %Inh (EPHA5): 0%
- %Inh (EPHA6): 0%
- %Inh (EPHA7): 3%
- %Inh (EPHA8): 0%
- %Inh (EPHB1): 10%
- %Inh (EPHB2): 46%
- %Inh (EPHB3): 0%
- %Inh (EPHB4): 0%
- %Inh (EPHB6): 0%
- %Inh (ERBB2): 0%
- %Inh (ERBB3): 0%
- %Inh (ERBB4): 0%
- %Inh (ERK1): 0%
- %Inh (ERK2): 0%
- %Inh (ERK3): 0%
- %Inh (ERK4): 11%
- %Inh (ERK5): 0%
- %Inh (ERK8): 26%

SMILES: COc1cc2c(cc1OCCN1CCN(C)CC1)ncc1c3ccc(C#N)cc3[nH]c21
- %Inh (EPHA3): 18%
- %Inh (EPHA4): 1%
- %Inh (EPHA5): 0%
- %Inh (EPHA6): 0%
- %Inh (EPHA7): 0%
- %Inh (EPHA8): 0%
- %Inh (EPHB1): 10%
- %Inh (EPHB2): 0%
- %Inh (EPHB3): 2%
- %Inh (EPHB4): 0%
- %Inh (EPHB6): 53%
- %Inh (ERBB2): 43%
- %Inh (ERBB3): 4%
- %Inh (ERBB4): 29%
- %Inh (ERK1): 0%
- %Inh (ERK2): 12%
- %Inh (ERK3): 0%
- %Inh (ERK4): 10%
- %Inh (ERK5): 22%
- %Inh (ERK8): 0%

SMILES: CN(C1=C(c2ccccc2)C(=O)NC1=O)c1ccccc1 [SB-334860]
- %Inh (EPHA3): 24%
- %Inh (EPHA4): 6%
- %Inh (EPHA5): 6%
- %Inh (EPHA6): 10%
- %Inh (EPHA7): 2%
- %Inh (EPHA8): 6%
- %Inh (EPHB1): 8%
- %Inh (EPHB2): 20%
- %Inh (EPHB3): 11%
- %Inh (EPHB4): 9%
- %Inh (EPHB6): 20%
- %Inh (ERBB2): 29%
- %Inh (ERBB3): 0%
- %Inh (ERBB4): 33%
- %Inh (ERK1): 1%
- %Inh (ERK2): 13%
- %Inh (ERK3): 1%
- %Inh (ERK4): 44%
- %Inh (ERK5): 0%
- %Inh (ERK8): 0%

SMILES: CC(=O)Nc1ccc(COc2ccc(Nc3ccnc4cc(-c5ccccn5)ccc34)cc2)cc1.Cl [GW440148]
- %Inh (EPHA3): 17%
- %Inh (EPHA4): 3%
- %Inh (EPHA5): 0%
- %Inh (EPHA6): 8%
- %Inh (EPHA7): 0%
- %Inh (EPHA8): 17%
- %Inh (EPHB1): 0%
- %Inh (EPHB2): 0%
- %Inh (EPHB3): 8%
- %Inh (EPHB4): 10%
- %Inh (EPHB6): 53%
- %Inh (ERBB2): 12%
- %Inh (ERBB3): 0%
- %Inh (ERBB4): 73%
- %Inh (ERK1): 0%
- %Inh (ERK2): 0%
- %Inh (ERK3): 6%
- %Inh (ERK4): 47%
- %Inh (ERK5): 14%
- %Inh (ERK8): 0%

SMILES: Cc1cccc(Cn2ccn3c(=O)cc(N4CCOCC4)nc23)c1 [GSK2297542]
- %Inh (EPHA3): 12%
- %Inh (EPHA4): 10%
- %Inh (EPHA5): 0%
- %Inh (EPHA6): 9%
- %Inh (EPHA7): 0%
- %Inh (EPHA8): 19%
- %Inh (EPHB1): 23%
- %Inh (EPHB2): 0%
- %Inh (EPHB3): 13%
- %Inh (EPHB4): 15%
- %Inh (EPHB6): 24%
- %Inh (ERBB2): 1%
- %Inh (ERBB3): 0%
- %Inh (ERBB4): 27%
- %Inh (ERK1): 20%
- %Inh (ERK2): 5%
- %Inh (ERK3): 27%
- %Inh (ERK4): 32%
- %Inh (ERK5): 0%
- %Inh (ERK8): 0%

SMILES: COc1ccc(CNC(=O)NC2CCN(c3ccnc(Nc4ccc(OC)cc4)n3)C2)cc1 (centres unmarked) [GSK1379727]
- %Inh (EPHA3): 0%
- %Inh (EPHA4): 10%
- %Inh (EPHA5): 0%
- %Inh (EPHA6): 2%
- %Inh (EPHA7): 0%
- %Inh (EPHA8): 1%
- %Inh (EPHB1): 6%
- %Inh (EPHB2): 0%
- %Inh (EPHB3): 7%
- %Inh (EPHB4): 11%
- %Inh (EPHB6): 26%
- %Inh (ERBB2): 39%
- %Inh (ERBB3): 10%
- %Inh (ERBB4): 2%
- %Inh (ERK1): 0%
- %Inh (ERK2): 0%
- %Inh (ERK3): 0%
- %Inh (ERK4): 20%
- %Inh (ERK5): 0%
- %Inh (ERK8): 0%

SMILES: NS(=O)(=O)CCc1cccc(Nc2nccc(-c3c(-c4cccc(NC(=O)c5c(F)cccc5F)c4)nn4ccccc34)n2)c1 [GSK336735]
- %Inh (EPHA3): 30%
- %Inh (EPHA4): 45%
- %Inh (EPHA5): 0%
- %Inh (EPHA6): 48%
- %Inh (EPHA7): 8%
- %Inh (EPHA8): 60%
- %Inh (EPHB1): 26%
- %Inh (EPHB2): 18%
- %Inh (EPHB3): 0%
- %Inh (EPHB4): 11%
- %Inh (EPHB6): 97.1%
- %Inh (ERBB2): 98.7%
- %Inh (ERBB3): 94%
- %Inh (ERBB4): 100%
- %Inh (ERK1): 7%
- %Inh (ERK2): 0%
- %Inh (ERK3): 0%
- %Inh (ERK4): 10%
- %Inh (ERK5): 45%
- %Inh (ERK8): 0%

SMILES: CC(C)(CN)c1nc(-c2ccc(Cl)c(O)c2)c(-c2ccncc2)[nH]1.O=C(O)C(F)(F)F [SB-477794]
- %Inh (EPHA3; 1 µM): 50% and 61%
- %Inh (EPHA4; 1 µM): 42% and 23%
- %Inh (EPHA5; 1 µM): 0% and 2%
- %Inh (EPHA6; 1 µM): 74% and 63%
- %Inh (EPHA7; 1 µM): 35% and 20%
- %Inh (EPHA8; 1 µM): 87% and 85%
- %Inh (EPHB1; 1 µM): 45% and 20%
- %Inh (EPHB2; 1 µM): 37% and 30%
- %Inh (EPHB3; 1 µM): 35% and 14%
- %Inh (EPHB4; 1 µM): 24% and 38%
- %Inh (EPHB6; 1 µM): 2% and 28%
- %Inh (ERBB2; 1 µM): 83% and 80%
- %Inh (ERBB3; 1 µM): 42% and 45%
- %Inh (ERBB4; 1 µM): 26% and 35%
- %Inh (ERK1; 1 µM): 0% and 11%
- %Inh (ERK2): 0%
- %Inh (ERK3; 1 µM): 20% and 0%
- %Inh (ERK4; 1 µM): 13% and 20%
- %Inh (ERK5; 1 µM): 32% and 56%
- %Inh (ERK8): 0%

SMILES: O=C(c1ccc(-c2cc(-c3c[nH]nc3-c3ccccn3)ccn2)cc1)N1CCOCC1 [GW812171]
- %Inh (EPHA3): 17%
- %Inh (EPHA4): 33%
- %Inh (EPHA5): 1%
- %Inh (EPHA6): 6%
- %Inh (EPHA7): 0%
- %Inh (EPHA8): 0%
- %Inh (EPHB1): 13%
- %Inh (EPHB2): 0%
- %Inh (EPHB3): 16%
- %Inh (EPHB4): 0%
- %Inh (EPHB6): 0%
- %Inh (ERBB2): 11%
- %Inh (ERBB3): 0%
- %Inh (ERBB4): 0%
- %Inh (ERK1): 0%
- %Inh (ERK2): 0%
- %Inh (ERK3): 0%
- %Inh (ERK4): 16%
- %Inh (ERK5): 0%
- %Inh (ERK8): 5%

SMILES: CN1c2ccc(NCc3ccc(F)cc3)cc2-c2c(cnn2C)S1(=O)=O
- %Inh (EPHA3): 0%
- %Inh (EPHA4): 0%
- %Inh (EPHA5): 0%
- %Inh (EPHA6): 0%
- %Inh (EPHA7): 0%
- %Inh (EPHA8): 0%
- %Inh (EPHB1): 0%
- %Inh (EPHB2): 0%
- %Inh (EPHB3): 6%
- %Inh (EPHB4): 0%
- %Inh (EPHB6): 0%
- %Inh (ERBB2): 7%
- %Inh (ERBB3): 27%
- %Inh (ERBB4): 0%
- %Inh (ERK1): 0%
- %Inh (ERK2): 0%
- %Inh (ERK3): 0%
- %Inh (ERK4): 0%
- %Inh (ERK5): 3%
- %Inh (ERK8): 22%
